Screening results as filed in PubChem.
p97 ATPase inh = inhibitors of human p97 ATPase, primary screen, biochemical. recombinant p97 ATPase, Kinase-Glo ATP luminescence, 3 h. Transitional endoplasmic reticulum ATPase (Homo sapiens), P55072. 0.42% of 220,000 active. inhibition, % at 8 µM; in the data active = inhibition above about 15%
HDAC3 inhib = HDAC3 deacetylase inhibitors, primary screen, biochemical, fluorescence, cell-free homogeneous; recombinant HDAC3, fluorogenic peptide/trypsin coupled; inhibition, % at 8.3 µM; 0.15% of 320,000 active; AID 2718, 2010; in the data active = inhibition above about 26%, passing the limit was not always enough
UBC9 SUMO inh = inhibitors of in vitro SUMOylation cascade, primary screen, biochemical, HTRF, uHTS | SUMO-conjugating enzyme UBC9 (Homo sapiens), P63279 | HTRF SUMOylation assay, SAE1/SAE2 + UBC9 | inhibition, % at 35 µM | 0.36% of 290,000 active; in the data active = inhibition above about 50%, passing the limit was not always enough
Target sequence (P63279 whole entry, looked up): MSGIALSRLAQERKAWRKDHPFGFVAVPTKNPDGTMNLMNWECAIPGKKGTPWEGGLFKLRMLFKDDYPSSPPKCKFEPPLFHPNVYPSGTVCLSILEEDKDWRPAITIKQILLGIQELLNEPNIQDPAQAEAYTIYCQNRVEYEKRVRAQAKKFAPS
PfM18AAP inh = PfM18AAP inhibitors, malaria aminopeptidase, primary screen, biochemical, QFRET, recombinant enzyme. M18 aspartyl aminopeptidase (Plasmodium falciparum 3D7). H-Glu-NHMec fluorogenic cleavage. inhibition, % at 7.35 µM. 1.2% of 290,000 active. AID 1822, 2009;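 active = inhibition above the campaign mean inhibition over all tested compounds plus 3 SD, cut at about 28% in these data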
G6PDH counter = L. mesenteroides G6PDH inhibitors, counter-screen for G6PDH-coupled screening assays, biochemical, Leuconostoc mesenteroides enzyme | inhibition, % at 5 µM | 0.12% of 200,000 active | Purified L. mesenteroides G6PDH, diaphorase/resazurin coupled fluorescence, 45 min | glucose-6-phosphate dehydrogenase [Leuconostoc mesenteroides]; in the data active = inhibition above about 50%
PHOSPHO1 block = PubChem AID 1565; 1.1% of 290,000 active; recombinant PHOSPHO1, absorbance phosphatase assay; inhibition, % at 13.3 µM; in the data active = inhibition above about 60%
Target sequence (Q8TCT1 whole entry, looked up): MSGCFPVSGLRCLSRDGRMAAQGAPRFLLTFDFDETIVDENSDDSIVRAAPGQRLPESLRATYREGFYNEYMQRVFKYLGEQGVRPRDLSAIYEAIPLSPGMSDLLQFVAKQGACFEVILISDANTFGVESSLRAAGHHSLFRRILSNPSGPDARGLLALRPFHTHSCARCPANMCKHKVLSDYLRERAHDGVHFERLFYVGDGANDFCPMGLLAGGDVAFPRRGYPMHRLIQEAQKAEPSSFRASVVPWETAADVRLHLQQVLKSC
Large screens that a line does not name were inactive. Rows were chosen to be rich in hits. Some 2.5% of all compounds tested hit in one or more screens of this group.

O=C(N/N=C/c1ccncc1)c1cccc(NC(=O)c2ccc(Cl)cc2)c1	UBC9 SUMO inh 62
CCN(CC)S(=O)(=O)c1ccc(N/N=C/c2ccc(O)cc2O)nc1	PfM18AAP inh 37
CNC(=O)Nc1ccc2nc(C)oc2c1	none (no result: G6PDH counter)
CC1=NN(c2ccc(S(=O)(=O)O)cc2C)C(=O)C1	UBC9 SUMO inh 84
N#C/C(=C\c1ccc(O)c(Br)c1)C(=O)NCc1ccccc1	none
CC(C)CNC(=S)NNC(=O)c1ccc(OC(F)F)cc1	PHOSPHO1 block 94
O=C1C2Sc3[nH]c(=O)sc3C(c3ccccc3)C2C(=O)N1c1ccccc1 (configuration not stated)	PfM18AAP inh 29
Cc1cccc(NC(=O)CSCC(=O)NCc2ccco2)c1	none (no result: p97 ATPase inh, G6PDH counter, PHOSPHO1 block)
CCOC(=O)/C=C(\C)Sc1cc(=O)oc2ccccc12	none
CCOC(=O)c1ccc(NS(=O)(=O)c2ccc3[nH]c(=O)[nH]c3c2)cc1	PHOSPHO1 block 63
Cn1c(=O)c2[nH]c(-c3ccccc3)c(O)c2n(C)c1=O	PfM18AAP inh 58.1 (no result: HDAC3 inhib)
CCCN(C(=O)Cc1ccc(S(=O)(=O)N2CCOCC2)s1)c1c(N)n(Cc2ccccc2)c(=O)[nH]c1=O	none (no result: p97 ATPase inh, G6PDH counter)
Cc1cccc(Cn2nnc3c2C(=O)c2ccccc2C3=O)c1	G6PDH counter 54.1
CCCCNC(=S)NNC(=O)c1csc(C)c1	none
C=CCNC(=S)NNC(=O)c1ccc(OC(C)C)cc1	PHOSPHO1 block 72
Cc1scc(-c2n[nH]c(=S)n2Cc2ccccc2)c1C	PfM18AAP inh 32
CCC(O)C1CCN(C(=O)c2ccc(OC3CCN(Cc4ccccn4)CC3)cc2)CC1 (configuration not stated)	PHOSPHO1 block 70.1 (no result: p97 ATPase inh, G6PDH counter)
CC(C)CNC(=O)COC(=O)c1c2c(nc3ccccc13)/C(=C/c1cccs1)CC2	none
CC(C)[N+](C)(C)CC(O)CN(c1ccccc1)c1ccccc1 (configuration not stated)	PHOSPHO1 block 85
Cc1ccc(-c2ccc(/C=N/N3C(=O)C4C5C=CC(C6CC56)C4C3=O)o2)c([N+](=O)[O-])c1 (configuration not stated)	PHOSPHO1 block 69.4
CC(=O)c1sc2nc(-c3cccs3)ccc2c1N	PHOSPHO1 block 73
CC(=O)c1sc(NC(=O)C(C)Oc2ccc3c(C)cc(=O)oc3c2)nc1C (configuration not stated)	none (no result: p97 ATPase inh, G6PDH counter)
Cc1cc(NC2CCCCC2)nc(-c2ccccc2O)n1	none
CCN(C(=O)c1ccc(Cl)c(S(=O)(=O)Nc2c(C)n(C)n(-c3ccccc3)c2=O)c1)c1ccccc1	none (no result: p97 ATPase inh, UBC9 SUMO inh, PfM18AAP inh, G6PDH counter, PHOSPHO1 block)
CCN(CC)CCCNC(=S)N1CCN(c2nc(-c3ccccc3)cs2)CC1	none (no result: p97 ATPase inh, G6PDH counter)
CCc1cccc(NS(=O)(=O)c2ccc3c(c2)oc(=O)n3C)c1	PHOSPHO1 block 68
O=c1[nH]c2cc3c(cc2cc1CN(Cc1cccs1)Cc1nnnn1Cc1ccco1)OCCO3	PfM18AAP inh 31
O=C(CC1SC(=O)N(c2ccccc2)C1=O)Nc1ccc(Cl)cc1 (configuration not stated)	HDAC3 inhib 45 (no result: G6PDH counter)
Cc1ccc(CSc2sc(C(=O)c3ccccc3)c(N)c2C#N)cc1	PHOSPHO1 block 96.6 (no result: HDAC3 inhib)
CC(Sc1ccc(Cl)cc1)C(=O)NNC(=O)c1ccco1 (configuration not stated)	none (no result: p97 ATPase inh, UBC9 SUMO inh, PfM18AAP inh, G6PDH counter, PHOSPHO1 block)
ONC(=Nc1ccccc1Cl)c1c(F)cccc1F	none (no result: p97 ATPase inh, UBC9 SUMO inh, PfM18AAP inh, G6PDH counter, PHOSPHO1 block)
CN(C(=O)COc1ccc(Oc2ccccc2)cc1)C1CCS(=O)(=O)C1 (configuration not stated)	none (no result: p97 ATPase inh, G6PDH counter)
CCOc1ccc(C(=O)NCC(=O)NCC(c2cccs2)N2CCOCC2)cc1 (configuration not stated)	none (no result: p97 ATPase inh, UBC9 SUMO inh, PfM18AAP inh, G6PDH counter, PHOSPHO1 block)
CC(C)Cc1nnc(NC(=O)c2cc([N+](=O)[O-])ccc2N2CCOCC2)s1	none (no result: p97 ATPase inh, G6PDH counter, PHOSPHO1 block)
CCCN1C(=O)/C(=C/c2c(N3CCNC(=O)C3CC(=O)OC)nc3c(C)cccn3c2=O)SC1=S (configuration not stated)	p97 ATPase inh 15 (no result: HDAC3 inhib, G6PDH counter)
Oc1ccc(/C=N/Nc2ncc(Br)cn2)c(O)c1	PfM18AAP inh 52
Cc1nn2c(c1-c1ccccc1)NC1=C(C(=O)CCC1)C2c1ccccc1 (configuration not stated)	none
CCCc1cc(C(=O)NNC(=S)NC(C)c2ccccc2)cs1 (configuration not stated)	PHOSPHO1 block 83
CCCc1cc(=O)[nH]c(SCC(=O)CSc2nc(CCC)cc(=O)[nH]2)n1	HDAC3 inhib 45
O=C(NC1CCCN(Cc2ccccc2F)C1)c1cccs1 (configuration not stated)	none (no result: p97 ATPase inh, G6PDH counter)
N#CC1=C2SCN(Cc3ccccc3)CN2C(=O)CC1c1ccc2c(c1)OCO2 (configuration not stated)	PHOSPHO1 block 63
COc1cc(CN2CCC(C(=O)N3CCC(C)CC3)CC2)cc(Br)c1O	PfM18AAP inh 31.4
CCOc1ccccc1NC(=O)C1=C(C)NC(=O)NC1c1cccc(OC)c1OC (configuration not stated)	PHOSPHO1 block 62.0
Clc1ccc2nc(CSc3nncn3-c3ccccc3)cn2c1	none
CCOc1cc(/C=C(\C#N)C(=O)Nc2cccc(C(=O)O)c2)ccc1OCc1ccc(Br)cc1	UBC9 SUMO inh 62 (no result: p97 ATPase inh, G6PDH counter)
CCC(C)(C)NC(=O)CN(C(=O)CCC(=O)Nc1nccs1)c1ccc2c(c1)OCCO2	none (no result: p97 ATPase inh, G6PDH counter)
CCC(=O)Nc1cc2nn(-c3ccc(C)cc3)nc2cc1C	PHOSPHO1 block 62.9
C=CCn1c(CSCc2ccc(Cl)cc2Cl)nnc1SCC(=O)Nc1ccc(C(=O)O)cc1	none (no result: HDAC3 inhib, G6PDH counter)
Cc1ccc2ncccc2c1NS(=O)(=O)c1ccccc1	PHOSPHO1 block 98
COc1ccccc1NC(=O)CCc1nnc2ccc(NCc3ccco3)nn12	none (no result: p97 ATPase inh, G6PDH counter)
Nc1c(-c2ccccc2)nc(Cl)nc1-c1ccccc1	none
CCCCN=C1NN=C(c2ccc3c(c2)OCCO3)CS1	none
CNC(=O)c1ccsc1NC(=O)CS(=O)(=O)c1ccc(Cl)cc1	PHOSPHO1 block 64.0 (no result: p97 ATPase inh, UBC9 SUMO inh, G6PDH counter)
CC(C)(C)n1nnnc1C(c1ccncc1)N1CCN(c2ccc(O)cc2)CC1 (configuration not stated)	PfM18AAP inh 30
Cc1noc(C)c1S(=O)(=O)N1CCCC1C(=O)O (configuration not stated)	none (no result: p97 ATPase inh, G6PDH counter)
Cc1ccc(S(=O)(=O)NCc2ccccc2)cc1C(=O)N1CCCCCCC1	none (no result: p97 ATPase inh, UBC9 SUMO inh, PfM18AAP inh, G6PDH counter, PHOSPHO1 block)
CC(=O)Nc1cccc(-c2csc(N)n2)c1	none
Cc1ccccc1N=C(N)Nc1ccccc1C	none (no result: p97 ATPase inh, UBC9 SUMO inh, PfM18AAP inh, G6PDH counter, PHOSPHO1 block)
CCc1ccccc1-n1c(-c2ccncc2)n[nH]c1=S	PfM18AAP inh 30, PHOSPHO1 block 90
Cc1ccc2[nH]c3c(c2c1)CN(C(=O)CN1CCCc2ccccc21)CC3	PHOSPHO1 block 69.9 (no result: UBC9 SUMO inh)
O=C1CC(=O)c2c1cccc2[N+](=O)[O-]	p97 ATPase inh 17.4, PfM18AAP inh 33.9 (no result: HDAC3 inhib, G6PDH counter)
